Measurements taken from PubChem BioAssay (NCI).
This is part of a sample that, as a whole, favours compounds with a hit. Of some 79,000 tested, about 15% had one in any assay. A number with no mark means an inactive call. Active and inactive are the calls of the source. Rule as the data show it: active = growth inhibition above about 70%; inactive = the rest.

Assays:
[1] = NCI Yeast Anticancer Drug Screen. Data for the rad50 strain (AID 155);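 also: 0% = growth of vehicle-only cultures of the same strain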; conditions: S. cerevisiae rad50 strain growth inhibition, stronger effect = higher value
How it was run: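 Cells are treated with compound, grown, and their growth is then scored against vehicle-only cultures of the same repair-deficient yeast strain.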

[2] = NCI Yeast Anticancer Drug Screen. Data for the mec2-1 strain (AID 157); conditions: S. cerevisiae mec2-1 strain, stronger effect = higher value
How it was run: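 Strain: mec2-1 (DNA repair/cell cycle alteration). Compound exposure, then growth measured; inhibition expressed relative to vehicle.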

[3] = NCI Yeast Anticancer Drug Screen. Data for the sgs1 mgt1 strain (AID 161);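 also: 0% = growth of cultures given vehicle only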; conditions: S. cerevisiae sgs1 mgt1 strain, stronger effect = higher value
How it was run: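 Mutant yeast exposed to compound; growth scored against vehicle-only wells.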

[4] = NCI Yeast Anticancer Drug Screen. Data for the cln2 rad14 strain (AID 165);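 also: 0% = growth equal to vehicle treated cultures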; conditions: S. cerevisiae cln2 rad14 strain, stronger effect = higher value
How it was run: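 Compounds are applied to the cln2 rad14 yeast strain, and growth is then compared with that of vehicle-treated cultures to give inhibition.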

[5] = NCI Yeast Anticancer Drug Screen. Data for the bub3 strain (AID 167); conditions: S. cerevisiae bub3 mutant strain, stronger effect = higher value
How it was run: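 Part of a panel of yeast mutants defective in DNA damage repair or cell cycle regulation. Each strain is grown with compound, and inhibition is calculated relative to solvent-treated cultures.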

[6] = NCI Yeast Anticancer Drug Screen. Data for the mlh1 rad18 strain (AID 175); conditions: S. cerevisiae mlh1 rad18 strain growth inhibition, stronger effect = higher value
How it was run: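 Read-out is yeast growth inhibition, calculated against vehicle-only controls. The compound was applied to a strain engineered with DNA damage repair alterations.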

[7] = at 5.0 µM (retest, dose inferred, filed as 0.5)
[8] = at 50.0 µM (retest, dose inferred, filed as 5.0)

Row | Compound | growth inhibition [1, 7] [%] | growth inhibition [1, 8] | growth inhibition ([1]; at 50.0 µM) | growth inhibition [2, 7] [%] | growth inhibition [2, 8] | growth inhibition ([2]; at 50.0 µM) | growth inhibition [3, 7] [%] | growth inhibition [3, 8] | growth inhibition ([3]; at 50.0 µM) | growth inhibition [4, 7] [%] | growth inhibition [4, 8] | growth inhibition ([4]; at 50.0 µM) | growth inhibition [5, 7] [%] | growth inhibition [5, 8] | growth inhibition ([5]; at 50.0 µM) | growth inhibition [6, 7] [%] | growth inhibition [6, 8] | growth inhibition ([6]; at 50.0 µM)
1 | CCOc1ccc(N=NS(=O)(=O)O)cc1 | -8 | 14% | 61.1% | -11 | -23% | -5.45% | -12 | -24% | -6.5% | -29 | -88% | 15% | -7 | -13% | -23.1% | -2 | -5% | 9.4%
2 | O=C1c2ccccc2Cc2cc(O)ccc21 | 29 | 94% (active) | 47.5% | 13 | 92% (active) | 48.4% | 8 | 91% (active) | 45% | 4 | 88% (active) | 82.5% (active) | 2 | 89% (active) | 88.6% (active) | 10 | 92% (active) | 91.3% (active)
3 | COc1ccc(C(O)/C(=N\NC(N)=S)c2nc3ccc([N+](=O)[O-])cc3[nH]c2=O)cc1OC (configuration not stated) | 4 | 97% (active) | 66.1% | 1 | 99% (active) | 28.2% | 4 | 97% (active) | 20.6% | 1 | 98% (active) | 6.55% | 6 | 98% (active) | 22.7% | 0 | 97% (active) | 52.8%
4 | [O-]/[N+]1=[N+](\[O-])c2ccccc2CCc2ccccc21 | -1 | -4% | 3.8% | -1 | 1% | -4.65% | 4 | 1% | 40.1% | -1 | -4% | 1% | -1 | 0% | 15.4% | -3 | 3% | 1.6%
5 | C[n+]1c(-c2ccc(/C=N\Nc3nnc(S)n3/N=C/c3ccc(-c4cn5ccccc5[n+]4C)cc3)cc2)cn2ccccc21 | 7 | 98% (active) | 94.5% (active) | -16 | 96% (active) | 92.9% (active) | 3 | 97% (active) | 95.8% (active) | 4 | 94% (active) | 92.1% (active) | 29 | 98% (active) | 93% (active) | 10 | 97% (active) | 96.8% (active)
6 | COC(=O)/C=C1/OC(c2ccccc2)=C(C)C1=O | 6 | 6% | 30.7% | 18 | 18% | 30.7% | 14 | 14% | 48.9% | -6 | -6% | -7.85% | 0 | 0% | 5.8% | 8 | 8% | 42.6%
7 | CN=c1sc2c(n1C)C(=O)c1ccccc1C2=O | 26 | 48% | 82.6% (active) | 17 | 40% | 75.7% (active) | 31 | 49% | 87.8% (active) | 21 | 23% | 25.6% | 28 | 64% | 65.9% | 23 | 54% | 80.8% (active)
8 | CSC(C=P(c1ccccc1)(c1ccccc1)c1ccccc1)=Nc1ccccc1 | 58 | 98% (active) | 96.8% (active) | 22 | 96% (active) | 99% (active) | 23 | 98% (active) | 95.5% (active) | 3 | 97% (active) | 98.3% (active) | 16 | 97% (active) | 98.2% (active) | 15 | 97% (active) | 95.7% (active)
9 | [N-]=[N+]=Nc1c(-c2ccccc2)c(Cl)nc2ccccc12 | 11 | 99% (active) | 76% (active) | -7 | 98% (active) | 76.1% (active) | -4 | 98% (active) | 85.2% (active) | 20 | 98% (active) | 82.9% (active) | -33 | 97% (active) | 87.4% (active) | 2 | 98% (active) | 87.2% (active)
10 | CC(C)(C)OC(=O)C(N(Cc1ccccc1)Cc1ccccc1)N(Cc1ccccc1)Cc1ccccc1 | 0 | 14% | 12.1% | 2 | 9% | 20.6% | 2 | 17% | 24.4% | 3 | 10% | -2.05% | 0 | 11% | 4.75% | 3 | 22% | 30.3%
11 | COc1c([N+](=O)[O-])cc(-c2ccccc2)cc1[N+](=O)[O-] | -4 | 89% (active) | 69.9% | 10 | 98% (active) | 65.3% | 14 | 93% (active) | 77.8% (active) | -2 | 58% | 67.5% | 5 | 63% | 74.2% (active) | 26 | 96% (active) | 83.2% (active)
12 | N#CC12CCCC(=O)N1c1ccccc1S2 (configuration not stated) | 10 | 5% | 12.9% | -7 | 10% | 7.85% | 1 | 1% | -2.3% | -12 | -3% | 43.5% | 3 | 1% | -6.8% | 14 | -2% | -10.2%
13 | CC1=C(C)C(=O)C2=C(OCCCO2)C1=O | -9 | -12% | -6.55% | 9 | -19% | -21.1% | -2 | 11% | -0.8% | -21 | 5% | 5.35% | -13 | -19% | 48.8% | -24 | -19% | 10%
14 | CNc1nc(N)nc(N(C)c2ccc(Br)cc2)c1N=O | 22 | 71% (active) | 68.2% | 40 | 58% | 12.3% | 11 | 32% | 17.6% | 16 | 33% | -30.7% | 20 | 64% | 21.2% | 36 | 79% (active) | 43.9%
15 | CCC(N)C(O)C(C)C (configuration not stated) | -1 | 10% | 71.7% (active) | -1 | 1% | 2.6% | -3 | 2% | 14.3% | -2 | -2% | -10.6% | 3 | 17% | 13.2% | -1 | 3% | 10.6%
16 | N#C/C(=C\c1cccnc1)c1csc2ccccc12 | 2 | 86% (active) | 95.3% (active) | 8 | 91% (active) | 88.8% (active) | 2 | 85% (active) | 75.2% (active) | 1 | 83% (active) | 73% (active) | 1 | 83% (active) | 94.2% (active) | -5 | 88% (active) | 94.4% (active)
17 | CC1=CC(=O)c2c(O)c3c(c(O)c2C1=O)C1C(O)C(C3=O)C23C(=O)c4c(O)c(C)cc(O)c4C(O)=C2C(=O)CC(O)C13 (configuration not stated) | -27 | 93% (active) | 91.5% (active) | 7 | 98% (active) | 93.3% (active) | -21 | 96% (active) | 92.7% (active) | 14 | 97% (active) | 91.3% (active) | 12 | 97% (active) | 91.1% (active) | 9 | 96% (active) | 91.8% (active)
18 | Oc1cccnc1CN1CCCCC1 | -5 | 19% | -11.7% | 6 | 22% | -3.1% | 7 | 8% | -28.5% | 14 | 14% | 85.7% (active) | -21 | 7% | -10.8% | 19 | 46% | -21.1%
19 | CC(=O)OC(CCl)C(C)[N+](=O)[O-] (configuration not stated) | 7 | 91% (active) | 90.8% (active) | 5 | 96% (active) | 98.5% (active) | 7 | 75% (active) | 46.6% | 6 | 83% (active) | 36.9% | 6 | 99% (active) | 97.7% (active) | 5 | 86% (active) | 43.4%
